# Laboratory results taken from PubChem BioAssay (EPA / NIEHS).
# Records with an inconclusive call do not appear. Active and inactive are the calls of the source. How the source made its calls: active means hit-call score of the fitted dose curve at least 0.9, where 1 is the maximum; inconclusive means response in the unintended direction; inactive means score below 0.9.
# System: not listed separately
# Test: ACEA_ER_AUC_viability: ACEA Biosciences xCELLigence Real-Time Cell Analysis on Estrogen Receptor Agonism for Viability (AID 2283782);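 further: continuous compound exposure with impedance area under curve over 80 h; hit means loss of impedance signal meaning reduced cell growth or viability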
# How it was run: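 T47D cells preconditioned in phenol red-free RPMI with charcoal-stripped FBS, then dosed with 8-point 1:4 series from 100 uM (up to 0.5% DMSO). Impedance monitored up to ~80 h; area-under-curve loss versus DMSO taken as viability.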
SMILES,outcome,AC50
Cc1cc(=O)[nH]c(=O)[nH]1,inactive,–
C=CC(=O)NC(C)(C)C,inactive,–
CCN1CCCC1=O,inactive,–
CCNc1nc(NC(C)(C)C)nc(OC)n1,–,26.2 µM (active)
CC(=O)C(C)C,inactive,–
CC(=O)OCC=C(C)C,inactive,–
C=CC(=O)OCCCCCCCC(C)C,inactive,–
O=C(O)CCCC(=O)O,inactive,–
CC(C)=CCl,inactive,–
OCCCc1ccccc1,inactive,–
CC(C)CCCCCOC(=O)CS,inactive,–
CCc1cccc(C)c1N(C(=O)CS(=O)(=O)O)C(C)COC (centres undefined),–,50 µM (active)
CC(C)C(=O)OCCc1ccccc1,inactive,–
COc1nccnc1CC(C)C,inactive,–
COC(OC)(C(=O)c1ccccc1)c1ccccc1,–,64 µM (active)
Nc1ccnc(=O)[nH]1,inactive,–
CC1(C)CC(O)CC(C)(C)N1[O],inactive,–
CC(=O)/C=C/C1C(C)=CCCC1(C)C (centres undefined),inactive,–

SMILES,outcome,AC50
c1ccc2sc(SSN3CCOCC3)nc2c1,–,84.8 µM (active)
Oc1ccc(/C=C/c2cc(O)cc(O)c2)cc1,–,20.6 µM (active)
CC(C)c1cccc(C(C)C)c1N,inactive,–
N#CC1(N)CCCCC1,inactive,–
Cc1noc(NS(=O)(=O)c2ccc(N)cc2)c1C,inactive,–
CC(C)CCOCc1ccccc1,inactive,–
CC=C(C)C(C)=O,inactive,–
CC1=CP(=O)(c2ccccc2)CC1 (centres undefined),inactive,–
CCCC1CCCC(=O)O1 (centres undefined),inactive,–
O=C1CCCN1C1CCCCC1,inactive,–
CC1C(C)(C)C2=C(C(=O)CCC2)C1(C)C (centres undefined),inactive,–
Cn1cccc1,inactive,–
CC(C)(O)Cc1ccccc1,–,27.5 µM (active)
C=CC(=O)OCC(C)OCC(C)OCC(C)OC(=O)C=C (centres undefined),–,21.3 µM (active)
C=CC(C)(CCC=C(C)C)OC(=O)C=Cc1ccccc1 (centres undefined),–,83.6 µM (active)
Clc1cc(Cl)c(Cl)c(Cl)c1Cl,inactive,–
CCc1cccc(CC)c1,inactive,–
Nc1cccc(N)n1,inactive,–

# Target: AR (gene 367) (UniProt P10275)
# Sequence (P10275 whole entry, looked up): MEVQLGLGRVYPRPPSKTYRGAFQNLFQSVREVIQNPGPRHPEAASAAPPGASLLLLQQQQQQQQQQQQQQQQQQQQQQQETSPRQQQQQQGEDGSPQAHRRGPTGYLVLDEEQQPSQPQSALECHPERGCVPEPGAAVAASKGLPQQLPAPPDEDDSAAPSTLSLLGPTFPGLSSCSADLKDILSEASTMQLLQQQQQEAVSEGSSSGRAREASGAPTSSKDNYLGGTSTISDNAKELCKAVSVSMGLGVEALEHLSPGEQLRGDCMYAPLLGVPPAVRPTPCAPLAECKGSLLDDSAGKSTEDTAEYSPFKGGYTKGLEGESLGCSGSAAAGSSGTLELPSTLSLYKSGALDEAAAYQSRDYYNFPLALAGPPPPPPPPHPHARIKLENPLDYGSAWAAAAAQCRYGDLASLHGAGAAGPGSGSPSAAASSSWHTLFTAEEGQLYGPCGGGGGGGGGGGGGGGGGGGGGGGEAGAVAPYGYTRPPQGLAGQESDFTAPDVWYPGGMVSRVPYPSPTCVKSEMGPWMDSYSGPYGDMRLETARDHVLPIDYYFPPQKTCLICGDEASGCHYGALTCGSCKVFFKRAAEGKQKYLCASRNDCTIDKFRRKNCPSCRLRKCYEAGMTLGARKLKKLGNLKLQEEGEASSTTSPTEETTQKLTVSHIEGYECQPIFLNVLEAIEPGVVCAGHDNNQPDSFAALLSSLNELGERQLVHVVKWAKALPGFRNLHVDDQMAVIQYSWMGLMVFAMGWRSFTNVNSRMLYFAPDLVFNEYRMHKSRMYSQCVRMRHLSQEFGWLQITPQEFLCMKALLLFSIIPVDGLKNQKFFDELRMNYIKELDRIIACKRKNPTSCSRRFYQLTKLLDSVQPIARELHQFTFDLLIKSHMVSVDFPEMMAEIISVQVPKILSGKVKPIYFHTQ
# Test: ACEA_AR_agonist_80hr: ACEA Biosciences xCELLigence Real-Time Cell Analysis on Androgen Receptor Agonism for Proliferation (AID 2283783);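 further: hits increase impedance growth signal above DMSO baseline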
# How it was run: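 Proliferation of 22Rv1 prostate cancer cells tracked by electrical impedance, endpoint taken at 80 hours after dosing. Eight-point 1:4 dilutions from 100 uM maximum final, duplicate; testosterone and MG132 as positive controls, assay media as negative.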
SMILES,outcome,AC50
CCCCCC[C@@H](O)C/C=C\CCCCCCCC(=O)OCC(O)CO (some centres undefined),inactive,–
Cc1ccc(C)c(OCCCC(C)(C)C(=O)O)c1,inactive,–
COc1cc(O)c(C(=O)c2ccccc2)cc1S(=O)(=O)O,–,0.0228 µM (active)
